ChEMBL document CHEMBL2218924, “A broad activity screen in support of a chemogenomic map for kinase signalling research and drug discovery” (Biochem J, 2013)

What follows are compounds tested against Casein kinase I isoform delta (Homo sapiens) (UniProt P48730). Conditions: at 10 µM.
Sequence of Casein kinase I isoform delta (Homo sapiens) (P48730 whole entry, looked up, canonical isoform): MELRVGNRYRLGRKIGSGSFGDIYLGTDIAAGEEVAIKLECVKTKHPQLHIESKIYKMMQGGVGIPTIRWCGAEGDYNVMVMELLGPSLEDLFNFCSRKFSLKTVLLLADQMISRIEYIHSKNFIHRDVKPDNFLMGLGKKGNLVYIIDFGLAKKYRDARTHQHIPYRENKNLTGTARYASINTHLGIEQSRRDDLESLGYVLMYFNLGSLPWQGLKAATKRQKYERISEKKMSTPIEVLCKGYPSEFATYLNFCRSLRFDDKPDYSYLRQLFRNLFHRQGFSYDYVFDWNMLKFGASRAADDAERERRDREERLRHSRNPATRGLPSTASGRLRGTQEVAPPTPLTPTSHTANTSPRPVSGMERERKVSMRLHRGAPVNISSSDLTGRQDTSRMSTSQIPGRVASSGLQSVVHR

Row | SMILES | residual activity [%]
1 | CCCC(=O)Oc1ccc2[nH]c(C(=O)c3cc4ccccc4[nH]3)cc2c1 | 101
2 | Cn1sc(=O)n(Cc2ccccc2)c1=O | 84
3 | O=C1NC(=O)C(c2cn(CCCn3ccnc3)c3ccccc23)=C1Nc1ccccc1 | 75
4 | Nc1n[nH]c2nc3ccccc3nc12 | 34
5 | COc1cc2nccc(Oc3ccc(NC(=S)NC(=O)c4ccccc4C)cc3)c2cc1OC | 62
6 | NCCNc1ncc(C(N)=O)c(Nc2cccc(C(F)(F)F)c2)n1 | 58
7 | CC(C)(C)n1nc(Cc2cccc3ccccc23)c2c(N)ncnc21 | 3
8 | Nc1ncnc2c1cnn2-c1ccccc1 | 36
9 | O=c1cc(N2CCOCC2)oc2c1ccc1ccccc12 | 86
10 | O=C(O)/C=C/c1cc(Br)c(Br)c(Br)c1Br | 12
11 | O=C1NC(=O)c2c1c1c3ccccc3[nH]c1n1cncc21 | 9
12 | O=C(Nc1nc2ccccc2n1CCN1CCOCC1)c1cccc([N+](=O)[O-])c1 | 62
13 | COc1ccc2c(c1)c(C1=C(c3c[nH]c4ccccc34)C(=O)NC1=O)cn2CCCN(C)C | 76
14 | O=C(c1ccccc1)c1ccc(N2CCOCC2)cc1O | 92
15 | NC(=O)Nc1sc(-c2ccc(F)cc2)cc1C(N)=O | 31
16 | O=C(c1cc2cc(O)ccc2[nH]1)c1cc2cc(O)ccc2[nH]1 | 37
17 | CCCCc1c(-c2ccc(O)cc2)[nH]c2nccnc12 | 52
18 | N#C/C(=C1/Nc2ccccc2S1)c1ccnc(NCCc2cccnc2)n1 | 8
19 | COc1cc2c(cc1OC)-c1n[nH]c(Nc3cccc(F)c3)c1C2 | 39
20 | Cc1cc(C)c(/C=C2\C(=O)Nc3ccccc32)[nH]1 | 2
21 | CN(C)S(=O)(=O)c1ccc2c(c1)/C(=C/c1cc3c([nH]1)CCCC3)C(=O)N2 | 71
22 | CCN(CC)CCNC(=O)c1c(C)[nH]c(/C=C2\C(=O)Nc3ccc(Cl)cc32)c1C | 5
23 | Nc1ncnc2c1c(-c1ccc(Oc3ccccc3)cc1)cn2C1CCCC1 | 8
24 | CC(C)c1nn(-c2c(Cl)cccc2Cl)c2nc(Cc3ccc(OCCO)cc3)[nH]c(=O)c12 | 53
25 | O=c1cc(N2CCNCC2)oc2c(-c3ccccc3)cccc12 | 85
26 | O=C1C(Cl)=C(N2C(=O)CCC2=O)C(=O)c2ccccc21 | 85
27 | O=C1Nc2ccc(Cl)cc2/C1=C/c1cc(Cl)c(O)c(Cl)c1 | 35
